Screening data: PubChem, National Center for Advancing Translational Sciences (NCATS)
G9a inh – inhibitors of human histone lysine methyltransferase G9a | Q96KQ7 | G9a H3K9 monomethylation, AlphaScreen, 2 h | Potency, µM (series often up to 102 µM), for the others: at the highest dose activity, negative = inhibition, actives largely listed as inhibitors | 350,000 tested, 8.8% active; also: potency is read from the fitted curve at half-maximal effect; nearly all actives have a fitted effect of over 75% in size
Target sequence (Q96KQ7 913-1193 limits assumed): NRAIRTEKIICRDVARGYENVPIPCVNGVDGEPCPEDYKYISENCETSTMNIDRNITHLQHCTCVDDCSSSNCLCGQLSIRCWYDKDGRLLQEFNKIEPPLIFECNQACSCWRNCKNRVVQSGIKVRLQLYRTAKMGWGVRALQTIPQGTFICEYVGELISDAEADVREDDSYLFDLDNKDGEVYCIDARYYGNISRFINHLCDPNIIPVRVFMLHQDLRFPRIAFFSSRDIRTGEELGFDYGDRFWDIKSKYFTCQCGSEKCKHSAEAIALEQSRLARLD
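Signal arises when biotinylated H3K9 peptide, once monomethylated, bridges streptavidin donor and antibody-captured acceptor beads. Enzyme at 20 nM was preincubated 15 min with test compounds; peptide 500 nM and SAM 20 uM then reacted for 2 h.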
Tau FP inhib – blocks human tau fibril formation measured by polarization | P10636 | K18 P301L tau heparin fibrillization, Alexa594 FP, 6 h | Potency, µM (titrated, usually from 57.7 µM), for the others: at the highest dose activity, negative = inhibition, usual class: inhibitors | 280,000 tested, 0.39% active | AID 1468; also: potency is read from the fitted curve at half-maximal effect; nearly all actives have a fitted effect of over 55% in size
Target sequence (P10636 561-689 P618L limits assumed): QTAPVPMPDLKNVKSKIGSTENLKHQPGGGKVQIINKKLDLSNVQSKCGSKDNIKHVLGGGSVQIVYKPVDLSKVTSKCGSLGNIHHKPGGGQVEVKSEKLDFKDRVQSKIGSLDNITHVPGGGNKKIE
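Human tau K18 […] P301L fragment, 15 uM unlabeled plus 0.24 uM Alexa 594-labeled tau (final), with compound and 20 uM heparin in 100 mM sodium acetate pH 7; 6 hr at 37 C, then Alexa 594 FP read.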
Coupling enz – counter-screen for Giardia aldolase inhibitors: coupling enzyme system | coupling enzyme system counterscreen, AmpLite Red fluorescence | activity change, negative = inhibition, % at 58.2 µM, hits read low | 290,000 tested, 0.67% active; in the data active = activity change below about -30%
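Counterscreen lacking aldolase: glyceraldehyde-3-phosphate coupling-enzyme reagent preincubated 10 min at RT with compound (at 57.5 uM final), then substrate/coupling system with AmpLite Red added; fluorescence read at 525/598 nm after 20 min RT.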
Tau fluor cs – counter-screen for tau fibril formation inhibitors. AID 1463. tau K18 P301L Alexa594 fluorescence, heparin fibrillization. 280,000 tested, 0.93% active. Potency, µM (highest dose often 57.7 µM), for inactives: at the highest dose activity change, negative = decrease; also: potency is read from the fitted curve at half-maximal effect; nearly all actives have a fitted effect of over 55% in size
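Human K18 P301L tau (15 uM unlabeled plus 0.24 uM Alexa 594-labeled, final) in 100 mM sodium acetate pH 7 was mixed with compound and 20 uM heparin and incubated 6 hr at 37 C.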
Tau fibril ThT – inhibitors of human tau fibril formation, thioflavin T binding | P10636 | recombinant tau K18 P301L (four-repeat tau fragment), heparin-induced fibrillization, ThT fluorescence | Potency, µM (series often up to 57.4 µM), inactives show at the highest dose activity, negative = inhibition, hits mostly inhibitors | 270,000 tested, 2.1% active; also: potency is read from the fitted curve at half-maximal effect; nearly all actives have a fitted effect of over 55% in size
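Heparin-induced fibrillization of the P301L-mutant K18 repeat-domain fragment of human tau was followed by ThT binding in quantitative high-throughput format.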
Sfp inh – Sfp phosphopantetheinyl transferase inhibition; Q9F4F7; AID 1490; Biochemical Sfp PPTase activity, qHTS; Potency, µM, inactives show largest response in the series, negative = inhibition, actives largely listed as inhibitors; 310,000 tested, 3.5% active;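 also: the enzyme is Sfp with the accession as filed and its product quenches rhodamine fluorescence; potency is read from the fitted curve at half-maximal effect; 0% = enzyme reaction without inhibitor and -100% = no enzyme wells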
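With Hepes-Na pH 7.6 buffer containing 10 mM MgCl2, Sfp (15 nM) modified BHQ-2-YbbR (12.5 uM) using rhodamine-CoA (5 uM). Two reads 30 minutes apart at 525/598 nm yielded each well's rate.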
The depositor's hits bear a star; ? = inconclusive; · = no result given; ! = a repeat was not active; [ ] = dose if it differs, or a comment. Only some compounds are listed: those with a hit (about 11% of all), similar ones and a draw of the others. Unless noted, calls follow the shape of the dose curve; as a rule, active = well fitted curve in the direction sought with a large enough effect; inconclusive = small, poorly fitted or top-dose-only effect, or another doubt; inactive = no such curve, though single readings can be large; an effect the other way counts as inactive or inconclusive. Unless noted, % is scaled to controls: 0 for no effect and ±100 for the full control effect.

SMILES	G9a inh	Tau FP inhib	Coupling enz	Tau fluor cs	Tau fibril ThT	Sfp inh
COc1cccc2cc(-c3cn4c(n3)sc3cc(F)ccc34)c(=O)oc12	2.0%[59 µM]	?	·	-5.8%	?	·
COc1cccc(-c2nnc(SCC(=O)OC(C)C)n2Cc2ccco2)c1	39.8µM*	-1.9%	3.8	-1.9%	-10.3%	2.8%
O=C(CSc1nc2[nH]ncc2c(=O)[nH]1)NCc1ccccc1	2.8%[59 µM]	7.0%	9.4	7.2%	4.0%	7.7%
Cc1ccc2c(c1)S/C(=C\c1cccc[n+]1C)N2CCO	?	·	-1.3	·	·	?
CC(O)C(NS(=O)(=O)c1ccc(Cl)cc1)C(=O)OCC(=O)c1c[nH]c2ccccc12 (stereo unspecified)	9.6%	-6.7%	-2.7	-15.2%	1.1%	19.6%
CSc1nc(NCc2ccccc2)c2c3c(sc2n1)CN(C)CC3	39.8µM*	-3.8%	-2.2	-25.7%	?	?
O=C(COC(=O)C1CCN(c2ccc(C(F)(F)F)cn2)CC1)Nc1ccc(F)cc1[N+](=O)[O-]	11.2µM*	·	·	·	·	·
O=C(COc1ccc2ccccc2c1)NCC1CCCO1 (stereo unspecified)	21.1%	·	1.5	·	·	6.8%
O=C1NC2(CCC3(CC2)OCCO3)NN1c1ccc(Cl)cc1	44.7µM*	2.7%	0.7	1.1%	-2.3%	-4.4%
Cc1cc(C2C(C#N)=C(N)SC(N)=C2C#N)c(C)s1	1.26µM*	-6.3%	-13.6	-19.2%	?	?
CCOc1ccc(C(=S)N2CCOCC2)cc1OCC	31.6µM*	-1.8%	4.4	-9.9%	-16.2%	-19.7%
COc1cc2nc(SCc3cccc(Cl)c3)n3nc(CCn4nc(C)cc4C)nc3c2cc1OC	-42.4%[59 µM]	4.4%	·	-0.8%	1.0%	·
COc1cccc(C2C(C(=O)Nc3ccc(Cl)cc3)=C(C)Nc3c(C(=O)Nc4ccccc4)cnn32)c1OC (stereo unspecified)	15.1%[59 µM]	?	·	-21.0%	-2.8%	·
COc1ccccc1NCC(O)COc1ccc(C(C)(C)C)cc1 (stereo unspecified)	7.94µM*	?	-0.2	?	?	?
Cc1ccc(N2CC(NS(=O)(=O)c3cccs3)CC2=O)cc1 (stereo unspecified)	-7.5%	·	·	·	·	·
Cc1sc2c(c1C)C(=O)NC(c1cccc(O)c1)N2 (stereo unspecified)	44.7µM*	-6.0%	-2.4	-21.2%	?	39.8µM*
Cc1ccc(CNC(=O)c2cn(C3CCCCC3)c(=O)c3c2c2ccccc2n3C)o1	50.1µM*	-1.7%	-8.2	-22.1%	?	17.8µM*
Cc1ccc(C(=O)NCC(c2ccco2)N2CCc3ccccc32)cc1C (stereo unspecified)	5.0%[0.501 µM]	·	·	·	·	·
c1ccc(CN=C2NN=C(c3ccccc3)CS2)cc1	39.8µM*	-5.6%	1.4	-16.7%	?	-2.2%
Cc1cc(C(=O)NCc2ccc(F)cc2)c2ccccc2n1	21.9%	·	3.8	·	·	2.7%
CCOc1ccc(N(CC(=O)Nc2ccc(C)c(Cl)c2)S(C)(=O)=O)cc1	·	·	-1.1	·	·	9.4%
CCOC(=O)CC(NS(=O)(=O)c1cc(-c2cc(C)no2)ccc1C)c1ccc(C)cc1 (stereo unspecified)	-14.6%[59 µM]	14.8%	·	-26.2%	-9.9%	·
O=C(O)c1ccccc1Nc1cc(Cl)c2nonc2c1[N+](=O)[O-]	44.7µM*	·	7.5	·	·	?
CCn1nnnc1NCc1c(OC)ccc2ccccc12	-2.8%	?	0.4	-9.5%	-3.3%	18.8%
Cc1c(Cl)cccc1NC(=O)CSc1nc(=O)n(Cc2ccncc2)c2c1CCC2	10.3%[59 µM]	-4.2%	·	-5.3%	0.9%	·
SMILES	G9a inh	Tau FP inhib	Coupling enz	Tau fluor cs	Tau fibril ThT	Sfp inh
Brc1ccc(/C=N/Nc2nncc(-c3ccccc3)n2)o1	1.4%	1.7%	3.1	-8.1%	?	19.3%
CCOC(=O)N1CC=C2C(C#N)=C(N)C(C#N)(C#N)[C@H](c3cccs3)C2C1 (stereo partly specified)	3.7%[59 µM]	-9.8%	-0.1	-4.5%	?	20.0%
CCNc1oc(-c2ccccc2F)nc1S(=O)(=O)c1ccccc1	44.7µM*	·	·	·	·	-8.5%
CCCCc1nc2ccccc2[nH]1	7.9%	-10.1%	-0.2	1.8%	0.1%	11.9%
COC(=O)C1=C(CN2CCCc3ccccc32)NC(=O)NC1c1ccc(F)cc1 (stereo unspecified)	20µM*	5.4%	-2.9	-12.5%	?	-5.7%
CCOc1cccc2cc(C(N)=O)c(=N)oc12	31.6µM*	-0.8%	0.4	-13.9%	-14.6%	18.0%
CCN1/C(=C/c2ccc3cc(C)cc(C)c3[n+]2CC)Sc2cc(C)ccc21	15.8µM*	?	1.4	?	4.47µM*	10µM*
CC1CCN(S(=O)(=O)c2ccc3nc(NCc4ccccc4)ccc3c2)CC1	-47.0%[59 µM]	-17.7%	·	?	-4.5%	·
CCOc1ccc(-c2n[nH]c(=S)c3ccccc23)cc1	-5.5%	·	2.3	·	·	3.4%
Cc1ccnc(NC(=O)c2cc3ccccc3oc2=O)c1	4.8%	0.1%	4.5	-2.1%	-8.2%	2.9%
NC(=O)Nn1c(CCC(=O)O)ccc1-c1ccc(Br)cc1	?	-0.4%	-0.5	3.3%	-11.2%	-28.2%
O=c1sc(Nc2ccccc2)nc2ccccc12	-27.6%	-5.9%[2.34 µM]	1.2	-1.4%[2.34 µM]	-1.1%	13.4%
COc1ccc(C2C(C#N)=C(N)Oc3n[nH]c(C)c32)cc1Cn1nnc2ccccc21 (stereo unspecified)	-20.9%[59 µM]	-1.9%	-0.1	-16.5%	?	-13.1%
O=C(COC(=O)CCc1nc2ccccc2s1)Nc1ncc(Cl)cc1Cl	44.7µM*	10.2%	1.1	-10.6%	?	1.7%
CCOC(=O)Nc1ccc2c(c1)nc1n2CCN(CCOC)C1	-6.5%	·	0.0	·	·	3.5%
Cc1cc(N=Cc2c(O)ccc3cc(Br)ccc23)no1	1.41µM*	-0.4%	-13.9	10.8%	13.7%	6.5%
CCOC(=O)C1=C(C)OC(N)=C(C#N)C1c1c(C)nn(-c2ccccc2)c1Cl (stereo unspecified)	?	-10.8%	-51.3*	-12.8%	?	56.2µM*
Cc1ccc(C(=O)c2ccccc2C(=O)OCC(=O)Nc2cccc([N+](=O)[O-])c2)cc1	?	?	-9.3	15.8µM*[quencher]	-17.9%	16.3%
COc1ccc(NC(=O)c2cc(CC(C)C)nc3ccccc23)cc1	0.1%	·	0.3	·	·	10.1%
Nc1ncnc2c1ncn2[C@@H]1O[C@H](COP(=O)(O)OP(=O)(O)OP(=O)(O)OP(=O)(O)OC[C@@H]2O[C@H](n3cnc4c(N)ncnc43)[C@@H](O)[C@H]2O)[C@@H](O)[C@H]1O	25.1µM*!	2.6%	·	-8.8%	-12.4%	11.8%
COc1ccc(CCNCC2C(Oc3ccc(Cl)cc3)C(=O)N2c2ccccc2C)cc1OC (stereo unspecified)	44.7µM*	-5.5%	-6.1	-25.6%	-14.8%	-26.6%
CCCCC/C=C\C/C=C\C/C=C\C/C=C\CCCC(=O)C(F)(F)F	18.0%[59 µM]	?	-9.8	1.7%	?	28.2µM*
FC(F)(F)c1ccccc1CNCc1ccc2c(c1)OCO2	-63.0%	·	1.3	·	·	-19.5%
Clc1ccccc1-c1nc(/C=N/N2CCOCC2)c2ccccn12	28.2µM*	-11.8%	-9.0	-24.0%	?	89.1µM*
